# From PubChem
# Abs 340nm: compound light absorbance at 340 nm, profiling panel, artefact control, biochemical, MLSMR library, data from PS, PMK, MK assays; compound absorbance at 340 nm, fold over control; fold change at 10 µM; 65,000 tested, under 10 active;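 active = at 10 µM dose, initial 340 nm absorbance at least 2 fold that of control wells; inactive = change under 2 fold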;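 note: initial absorbance extrapolated from kinetic A340 decline of NADH oxidation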
# WNV NS2B-NS3 inh: inhibitors of WNV NS2B-NS3 protease, primary screen, biochemical, fluorogenic substrate. Genome polyprotein (West Nile virus), P06935. fluorogenic substrate Ex360/Em465; stronger effect = lower value. z-score (no concentration beside the values). 65,000 tested, 0.18% active. AID 577, 2007; in the data active = z-score below about -3
# Target sequence (P06935 1371-1501 limits assumed): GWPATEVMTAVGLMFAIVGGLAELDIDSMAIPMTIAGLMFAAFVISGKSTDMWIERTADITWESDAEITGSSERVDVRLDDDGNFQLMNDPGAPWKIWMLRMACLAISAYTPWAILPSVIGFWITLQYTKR
# Target sequence (P06935 1502-1679 limits assumed): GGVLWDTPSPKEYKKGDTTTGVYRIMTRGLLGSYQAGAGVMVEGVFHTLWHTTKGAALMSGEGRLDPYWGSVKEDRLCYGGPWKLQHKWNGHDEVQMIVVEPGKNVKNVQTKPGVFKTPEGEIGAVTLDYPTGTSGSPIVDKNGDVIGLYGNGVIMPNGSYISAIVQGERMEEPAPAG
# Fluor 339 460: intrinsic fluorescence of library compounds, ex339/em460 – biochemical, MLSMR library, data from DPM-DC assay, artefact control, profiling panel; compound autofluorescence, ex339/em460 nm, NADH buffer; stronger effect = higher value; 1 = no-compound wells, NADH background; fluorescence fold increase at 10 µM; 65,000 tested, 5.5% active; AID 709, 2007;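 active = at 10 µM, mean starting fluorescence two-fold or more over control wells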;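 note: signal is the first read of a kinetic run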
# BAP1 inh: inhibitors of BAP1 deubiquitinase, primary screen, biochemical, Ub-AMC fluorescence, kinetic. Ubiquitin carboxyl-terminal hydrolase BAP1 (Homo sapiens), Q92560. recombinant BAP1, Ub-AMC hydrolysis fluorescence kinetic; stronger effect = lower value. calls only at 20 µM. 72,000 tested, 0.48% active;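 active = activity remaining at or below 50% of control, provided the compound also passes the data quality filters; inactive = the rest, including low values that fail the filters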;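 note: 100% = DMSO wells rate and 0% = substrate alone blank rate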
# M1 antagonist: antagonists of rat M1 muscarinic receptor; Muscarinic acetylcholine receptor M1 (Rattus norvegicus), P08482; CHO-M1 cells, Fluo-4 calcium, ACh EC80 antagonist mode; stronger effect = lower value; B-score at 10 µM; 64,000 tested, 3.4% active; AID 628, 2007;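 active = calcium fluorescence response, raw or row-and-column corrected B-score, differing from the plate sample mean either way at a set confidence level, mostly lower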
# M1 ag: M1 muscarinic receptor agonists, primary screen, CHO-M1 cells, Fluo-4 calcium, agonist mode | Muscarinic acetylcholine receptor M1 | Fluo-4 calcium fluorescence; stronger effect = higher value | 64,000 tested, 3% active | B-score at 10 µM;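 active = fluorescence rise, raw or as B-score row- and column-corrected plate score, outside the 99.7% band of its plate's samples, either direction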
# M1 antag conf: rat M1 muscarinic receptor antagonists, confirmation, CHO cells, Fluo-4 calcium, duplicate; calcium response (max-min fluorescence) at 10 µM; AID 677, 2007; 1,700 tested, 43% active; shares compounds with M1 antagonist; ACh EC80 antagonism; stronger effect = lower value;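 active = calcium response below the same-plate mean of wells given acetylcholine alone at its 80%-effect dose, minus 3 SD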;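 note: raw fluorescence intensity difference in arbitrary instrument units and not normalized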
# mGluR4 antag: human mGluR4 response to M1 antagonist hits, M1 allosteric modulator project, cell-based, antagonist mode, secondary assay 1; AID 678, 2007; 1,700 tested, 0.9% active; shares compounds with M1 antagonist; CHO-mGluR4 calcium flux, Fluo-4 fluorescence, glutamate EC80; stronger effect = lower value; fluorescence response (max-min) at 10 µM;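 active = fluorescence response below the plate's average for near-maximal glutamate wells, less 3 SD of those wells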;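 note: raw unnormalized fluorescence span taken in the window right after glutamate addition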
# Starred values were filed as active, the others as inactive; i = inactive; nt = not tested or not shown. Only some compounds are listed: those with a hit (about 9.7% of all), similar ones and a draw of the others.
SMILES,Abs 340nm,WNV NS2B-NS3 inh,Fluor 339 460,BAP1 inh,M1 antagonist,M1 ag,M1 antag conf,mGluR4 antag
COc1ccc(NS(=O)(=O)c2cc(C(=O)Nc3ccc(Br)cc3)ccc2Br)cc1,nt,nt,nt,i,nt,nt,nt,nt
O=C(Nc1ccc2c(c1)OCO2)c1ccc(COc2ccc3c(c2)CCC3)o1,1,-0.37,1.2,nt,-1.9*,-0.66,647,232
CC(CN(C)Cc1ccccc1)OC(=O)c1ccc2c(c1)OCCO2 (stereo not given),1,-0.69,1,i,-3.2*,0.61,323*,223
O=C(CN(CCc1ccccc1)C(=O)CNS(=O)(=O)c1ccc(F)cc1)NCC1CCCO1 (stereo not given),0.96,-0.14,1.1,i,-2.3*,0.074,642,238
CCCCn1c(CN2CCN(C)CC2)nc2ccccc21,1.1,-0.91,1.2,i,-4*,0.5,324*,235
CC(C)c1ccc(O)c(N)c1,1,-0.72,0.94,i,-2.6*,0.53,697,208
CCc1nnc(SCC(=O)N2CCCc3ccccc32)nc1CC,0.98,-0.5,1.1,i,-3.3*,0.25,655,239
CC1CC(C)CN(CC(C)(C)NS(=O)(=O)c2ccccc2)C1 (stereo not given),1,1.4,1.1,i,-2.6*,1.5,548,246
CC(C)(O)C#CC#CCN1CCOCC1,1,-0.49,1.1,i,-1.1*,-0.88,637,191
CCC(C)c1ccc(O)c(N)c1 (stereo not given),1,0.39,1.1,i,-0.061,-0.44,nt,nt
CC(C)C(C)(O)C#CCN1CCOCC1 (stereo not given),nt,nt,nt,i,nt,nt,nt,nt
CCN1CCN(S(=O)(=O)c2cc(OC)ccc2OC)CC1,1.1,0.65,1.1,i,0.44,0.33,nt,nt
COc1cc(OC)cc(C(=O)Nc2cccc(NC(C)=O)c2)c1,1,-0.36,1.1,i,-3.6*,-0.81,666,242
O=C(NCCCN1CCN(Cc2ccccc2)CC1)C1CCN(c2nnc(-n3cccc3)s2)CC1,0.98,-0.66,1,i,-6.9*,0.05,419*,181
CCCCOc1ccc(CN2CCC(O)CC2)cc1,1.1,-0.0067,1.1,i,-2.2*,-0.33,518,257
CC(=O)CC(=O)NC(=NC1CCCCC1)Nc1nc(C)cc(C)n1,1,-0.44,1.1,i,-2.9*,-0.56,643,201
CCN(CC)c1ccc(C2C(C(=O)OCCOC(C)C)=C(C)NC3=C2C(=O)CCC3)cc1 (stereo not given),1.1,0.63,1.4,i,-11*,-0.059,144*,236
Cc1ccc(NC(=O)c2ccco2)c(NC(=O)c2cccs2)c1,1,1.7,1,i,-3.9*,0.068,534,206
O=C(Nc1ccc2nc(C3CC3)n(Cc3ccc(F)cc3)c(=O)c2c1)c1ccco1,1.1,0.5,1.1,i,-0.015,0.99,nt,nt
Cc1ccc(N(C=NC#N)CC(=O)N2CCN(c3ccccc3)CC2)cc1,1,-0.76,1,i,-3.4*,0.2,565,212
CCN(CC)CCCN(C(=O)c1cccs1)c1nc(-c2ccc(OC)cc2)cs1,0.99,-0.38,1,i,-5.3*,-1.4,321*,237
O=C(Oc1ccc(OC(=O)N2CCCCC2)cc1)c1ccccc1,1.2,0.3,1.1,i,-2.9*,-0.083,237*,293
COC(=O)N(C)CCCC1(C)C(=O)N(C)c2ccc(O)cc21 (stereo not given),1,0.53,1,i,-4.8*,-0.094,667,260
CN(c1ccccc1C(=O)O)S(=O)(=O)c1ccc2c3c(cccc13)C(=O)N2,1.1,-1.2,1.4,nt,1.5,0.011,nt,nt
COCc1cc(CN2CCCC2)c(O)c2ncccc12,1,5.2,1.1,i,-0.42,-1.2,nt,nt
SMILES,Abs 340nm,WNV NS2B-NS3 inh,Fluor 339 460,BAP1 inh,M1 antagonist,M1 ag,M1 antag conf,mGluR4 antag
Nc1nc(CN2CCN(c3ccccc3)CC2)nc(N2CCCc3ccccc32)n1,0.98,0.38,1.1,i,-3.1*,-0.12,659,252
C=CCn1c(SCc2ccccc2C#N)nnc1-c1cc(Br)ccc1O,1,-0.48,1.1,i,-3.8*,1.4,330*,193
COc1cccc(OC)c1OCCNCC1COc2ccccc2O1 (stereo not given),nt,nt,nt,i,nt,nt,nt,nt
CCOC(=O)C1CCCN(c2c(NCCCN(CC)c3cccc(C)c3)c(=O)c2=O)C1 (stereo not given),1,-1.2,1,i,-5.2*,-0.027,566,225
Cc1cc(C)c2cc(C#N)c(SCC(=O)NCc3ccco3)nc2c1,1,-0.19,1.5,nt,0.074,-0.6,nt,nt
COc1ccc(-c2nnc(-c3cccnc3)o2)cc1OC,1.1,-0.26,1.6,i,0.035,1.3,nt,nt
COc1ccccc1CN1CCCC(C(=O)N(C)Cc2ccccc2)C1 (stereo not given),1,-0.56,1.1,i,-3.8*,-0.56,513*,227
Cc1ccc(NC(=O)c2cc3c(=O)oc4ccccc4c3s2)cc1C,nt,nt,nt,i,nt,nt,nt,nt
CCOc1ccc(C=Nc2ccc([N+](=O)[O-])cc2)cc1,nt,nt,nt,i,nt,nt,nt,nt
O=C(C1CCCN(Cc2ccccc2Br)C1)N1CCCCC1 (stereo not given),1,-0.48,1.1,i,-2.3*,0.055,397*,178
Cc1nc2ccccc2c2oc(C(=O)N3CCN(C(=O)c4ccco4)CC3)cc12,0.99,-0.01,1,i,0.68,-0.41,nt,nt
COc1ccccc1CNC(=O)CN(c1cccc([N+](=O)[O-])c1)S(=O)(=O)c1ccccc1,nt,nt,nt,i,nt,nt,nt,nt
CN(C)S(=O)(=O)N1CCN(CC(O)COc2ccc(C(=O)c3ccccc3)cc2)CC1 (stereo not given),1,-0.05,1.1,i,-0.62,-0.93,nt,nt
COc1ccccc1N1CCN(C(=O)CSc2ccc3c(C)cc(C)nc3n2)CC1,1.1,-0.17,1.1,i,0.76,-0.93,nt,nt
COc1ccc(N2CCN(S(=O)(=O)c3ccc(OC)cc3)CC2)cc1,1,-1.1,1.9,i,nt,nt,nt,nt
O=C(NCCc1ccccc1)c1nn2c(c1Cl)NC(c1cccs1)CC2C(F)(F)F (stereo not given),nt,nt,nt,i,nt,nt,nt,nt
COc1ccc(OC)c(NC(=O)c2ccc(Br)o2)c1,nt,nt,nt,i,nt,nt,nt,nt
O=C(CN1C(=O)c2ccccc2C1=O)Nc1ccc(C(=O)Nc2cccc(O)c2)cc1,nt,nt,nt,i,nt,nt,nt,nt
